LGR2 antag: inhibitors of bursicon-induced Drosophila LGR2 receptor cAMP signaling | 0.35% of 380,000 active | inhibition, % at 9.99 µM | HEK293 LGR2, CRE-luciferase, bursicon-stimulated, 4 h;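 active means drop in luminescence signal, shown as inhibition above about 50% in the replicate tests, limit read from the data, passing the limit was not always enough; inconclusive means probably only some replicates passing the limit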;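 further: agonist challenge used bursicon conditioned medium at about half maximal strength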
Shn3 3UTR inh: Schnurri-3 reporter inhibition in Clone20 osteoblasts; Clone20 osteoblast Shn3 3'UTR firefly luciferase, 24 h; 0.52% of 360,000 active; inhibition, % at 12.5 µM;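 active means mean inhibition of at least 75% with every replicate also reaching 75%; inconclusive means mean inhibition at least 75% but some replicate below; inactive means mean inhibition below 75%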;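 further: 0% = median of neutral control wells and 100% = pilot-screen positive control compound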
EWS-Fli inh: EWS/Fli transcriptional activity inhibition; 0.67% of 350,000 active; A673 NR0B1-luciferase reporter, viability-normalised; AID 651661; inhibition, % at 12.6 µM;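 active means mean inhibition of at least 50% after viability correction, with every replicate also passing that limit; inconclusive means mean reaches 50% but only one of two replicates passes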;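 further: firefly luciferase signal divided by Alamar Blue viability fluorescence both relative to DMSO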
PAX8 reporter: PAX8 transcriptional activity inhibition | inhibition, % at 12.6 µM | RMG-I TPO-luciferase reporter, SteadyGlo, 24 h | 1.2% of 360,000 active;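 active means mean replicate inhibition at least 60% with every replicate also reaching 60%; inconclusive means only one of the two criteria is met; inactive means mean below 60% and not all replicates reaching 60%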;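 further: luciferase light reporting Pax8 driven TPO promoter activity; plate controls were median of neutral control wells for no effect and mitoxantrone controls for full effect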
TRPM1 prom inh: MITF TRPM1 promoter inhibition in SK-MEL-5 cells | SK-MEL-5 TRPM1 promoter luciferase, 24 h | inhibition, % at 12.5 µM | 0.83% of 330,000 active | AID 488899;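 active means mean inhibition across replicates of 60% or more, whatever share of single replicates reaches that level; inconclusive means some that reach 60%, reason not given; inactive means mean inhibition across replicates below 60%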
LMP1 NFkB inh: reduces LMP1-driven NF-kappaB luciferase signal; LMP1-induced NF-kappaB luciferase reporter cells, luminescence; inhibition, % at 12.5 µM; 0.69% of 350,000 active; in the data active means inhibition above about 41%; inconclusive means no clear call, values can overlap the other calls;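 further: 0% = neutral control wells and 100% = reference inhibitor control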
DNA binder FP: binds DNA displacing acridine orange; shares compounds with EWS-Fli inh; AID 720586; salmon sperm DNA acridine orange fluorescence polarization; 2% of 640 active; AC35, µM (titrated, usually from 68 µM), inactives show at the highest dose activity change, negative = DNA binding;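 active means fitted curve reaches a 35% signal fall AC35 below twice the sample's top valid tested dose, actives reach about 48 µM in these data; inactive means the rest, including activity in the rising direction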;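 further: lower polarization ratio signals compound binding to DNA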
* marks the source's active call; other numbers are inactive results; ! = repeats disagree. In the library only some 2.2% were active in any assay of this set; here they are far more common.

What do the screens show for `CO[C@H]1CN(C)C(=O)c2ccc(NC(=O)c3cccc(F)c3)cc2OC[C@@H](C)N(CC2CC2)C[C@H]1C`?
LGR2 antag: 23.9; EWS-Fli inh: -8.9; PAX8 reporter: 1.6

What do the screens show for `Cc1ccc(S(=O)(=O)CC(=O)Nc2ccccn2)cc1`?
LGR2 antag: 6.3; Shn3 3UTR inh: -8.3; EWS-Fli inh: -4.8; PAX8 reporter: -10.2; TRPM1 prom inh: 2.6; LMP1 NFkB inh: -2.6

How did Cc1nc2ccccc2c(=O)n1-c1cccc(NC(=O)c2cccs2)c1 do in these assays?
LGR2 antag: -2.8; Shn3 3UTR inh: -9.4; EWS-Fli inh: -7.3; PAX8 reporter: 18.8; TRPM1 prom inh: -0.9; LMP1 NFkB inh: 6.3

What do the screens show for `O=C(CN(Cc1cccs1)C(=O)CNS(=O)(=O)c1ccccc1)NCc1ccco1`?
Shn3 3UTR inh: -7.2; TRPM1 prom inh: 9.7; LMP1 NFkB inh: 89.7*

Results for CCOC(=O)c1cc([N+](=O)[O-])sc1NC(=O)c1ccc(S(=O)(=O)N2CC3(C)CC2CC(C)(C)C3)cc1 (configuration not stated) ?
Shn3 3UTR inh: 20.7; EWS-Fli inh: 9.0; PAX8 reporter: 27.0; TRPM1 prom inh: 75.5*; LMP1 NFkB inh: 46.1*

What do the screens show for `COc1ccc2c3c(n(C)c2c1)[C@H](CO)NCC31CCN(C(=O)Nc2ccc(F)cc2F)CC1`?
LGR2 antag: 10.9; EWS-Fli inh: 10.3; PAX8 reporter: 12.7

What do the screens show for `C[C@@H]1CN([C@@H](C)CO)C(=O)c2cc(NC(=O)Nc3ccccc3)ccc2O[C@@H]1CN(C)Cc1ccc(C(=O)Nc2ccccc2N)cc1`?
LGR2 antag: 7.7; EWS-Fli inh: 58.3*; PAX8 reporter: -19.1; DNA binder FP: 4.9%

How did O=c1c2ccccc2oc2cc(C#CC3(O)CCCCC3)ccc12 do in these assays?
Shn3 3UTR inh: 41.6; EWS-Fli inh: 76.6*; PAX8 reporter: 7.3; TRPM1 prom inh: 49.2; LMP1 NFkB inh: 10.6; DNA binder FP: 5.5%

Results for O=C(Nc1ccccc1)[C@@H]1[C@@H](CO)[C@@H]2Cn3c(cccc3=O)[C@@H]2N1CC1CC1 ?
LGR2 antag: -6.9; EWS-Fli inh: 6.5

How did CN1C/C(=C/c2ccsc2)C(=O)/C(=C/c2ccsc2)C1 do in these assays?
LGR2 antag: 8.4; Shn3 3UTR inh: 65.5; EWS-Fli inh: 61.5*; PAX8 reporter: 8.2; TRPM1 prom inh: 86.6*; LMP1 NFkB inh: -5.5; DNA binder FP: -12.7%
